Screens from PubChem BioAssay.
Shown are actives, neighbours in structure and some others; about 9.4% of the full set was active somewhere.
FLuc counter – qHTS profiling assay for firefly luciferase inhibitor/activator using purifed enzyme and Km concentrations of substrates (counterscreen for miR-21 project); Luciferin 4-monooxygenase (Photinus pyralis), P08659; purified FLuc, Km substrates, luminescence inhibition; Potency, µM (top dose mostly 57.5 µM), actives largely listed as inhibitors; hit rate 6.9% among 360,000; also: nearly all actives have a fitted effect of over 55% in size
Target sequence (P08659 whole entry, looked up): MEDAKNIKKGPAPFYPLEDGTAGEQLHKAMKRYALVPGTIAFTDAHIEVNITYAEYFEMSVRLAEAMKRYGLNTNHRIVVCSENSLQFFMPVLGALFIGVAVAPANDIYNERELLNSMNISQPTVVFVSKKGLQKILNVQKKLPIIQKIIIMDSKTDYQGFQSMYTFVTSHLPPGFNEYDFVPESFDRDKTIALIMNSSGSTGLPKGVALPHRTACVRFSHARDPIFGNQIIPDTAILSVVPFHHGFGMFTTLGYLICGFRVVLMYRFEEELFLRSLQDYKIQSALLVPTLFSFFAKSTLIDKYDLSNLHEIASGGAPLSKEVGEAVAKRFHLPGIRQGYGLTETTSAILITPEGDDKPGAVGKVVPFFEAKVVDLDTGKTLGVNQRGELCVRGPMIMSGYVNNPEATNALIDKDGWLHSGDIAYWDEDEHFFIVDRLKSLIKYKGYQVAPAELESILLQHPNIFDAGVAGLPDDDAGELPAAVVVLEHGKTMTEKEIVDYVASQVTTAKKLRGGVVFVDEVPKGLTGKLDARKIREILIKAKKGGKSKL
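Biochemical qHTS of compounds, final roughly 60 µM downward over six points, against 10 nM purified firefly luciferase using Km concentrations of substrates (10 uM D-luciferin, 10 uM ATP) in Tris acetate pH 7.5 buffer; luminescence output.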
Rab9 promoter act – qHTS Assay for Rab9 Promoter Activators. Potency, µM (titrated, usually from 9.22 µM), most hits filed as activators. Huh7 Rab9 promoter-luciferase reporter, luminescence, 24 h. hit rate 2.8% among 320,000; also: nearly all actives have a fitted effect of over 60% in size
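Measured in stably transfected Huh7 cells bearing a Rab9 promoter–luciferase construct: 24 h compound treatment at 37 °C, followed by luminescence detection.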
NPC1 prom act – qHTS Assay for NPC1 Promoter Activators; AID 485313, 2010; hit rate 2.4% among 320,000; Potency, µM (series often up to 9.22 µM), hits mostly activators; Huh7 NPC1 promoter luciferase reporter, 24 h; also: nearly all actives have a fitted effect of over 60% in size
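Quantitative HTS used a cell-based reporter: Huh7 cells stably bearing the NPC1 promoter upstream of luciferase were treated with compounds for 24 h, and promoter activation was read as luminescence.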
ELG1 DNA repair – qHTS screen for small molecules that inhibit ELG1-dependent DNA repair in human embryonic kidney (HEK293T) cells expressing luciferase-tagged ELG1; HEK293T ELG1-luciferase reporter, luminescence, 16 h; DNA damage induced by 5-fluorouridine; Potency, µM (top dose mostly 46.1 µM), actives largely listed as inhibitors; hit rate 2.3% among 330,000; AID 504467, 2011; also: nearly all actives have a fitted effect of over 55% in size
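Quantitative HTS, concentration-response format. 2,000 cells/well co-treated with 5-fluorouridine and compound, 16 hr in 5% CO2 at 37 °C; ONE-Glo luminescence read after 30 min.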
ELG1 genotoxic – qHTS screen for small molecules that induce genotoxicity in human embryonic kidney (HEK293T) cells expressing luciferase-tagged ELG1; Potency, µM (top dose mostly 46 µM), actives largely listed as activators; HEK293T ELG1-luciferase reporter, luminescence, 16 h; hit rate 1.3% among 330,000; also: nearly all actives have a fitted effect of over 60% in size
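Reporter readout depends on ELG1 protein level, which increases with genetic stress. After 16 hr compound exposure at 37 °C, luciferase activity was quantified using ONE-Glo.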
SMN2 splice up – qHTS Assay for Enhancers of SMN2 Splice Variant Expression. Potency, µM (top dose mostly 46.1 µM), actives largely listed as activators. hit rate 2.8% among 210,000. HEK293 SMN2-luciferase splicing reporter, luminescence, 30-36 h; also: nearly all actives have a fitted effect of over 55% in size
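HEK293 cells carry an SMN2 […]–luciferase reporter in which exon 7 inclusion puts luciferase in frame. Cells were plated 10-12 h before compound addition, then incubated 30-36 h at 37C. ONE-Glo luminescence was read; sodium butyrate at 4.5 mM final served as control.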
Of the large screens only hits and unclear results are named; the others gave an inactive call. Calls follow the shape of the dose curve; as a rule, active = well fitted curve in the direction sought with a large enough effect; inconclusive = small, poorly fitted or top-dose-only effect, or another doubt; inactive = no such curve, though single readings can be large; an effect the other way counts as inactive or inconclusive.

O=C(Nc1ccc(-c2n[nH]c(=S)o2)cc1)c1ccccc1	FLuc counter 8.5µM (no result: SMN2 splice up)
Cc1ccc(-c2csc(NC(=O)c3ccno3)n2)cc1	FLuc counter 21µM, ELG1 DNA repair inconclusive, ELG1 genotoxic inconclusive
Cc1ccc(N=CC=C2OC(C)(C)C(C)(C)O2)cc1	FLuc counter 7.6µM
Nc1c(-c2ccc(Cl)cc2)cnn1-c1cccc(C(F)(F)F)c1	FLuc counter inconclusive, Rab9 promoter act inconclusive, NPC1 prom act inconclusive, ELG1 DNA repair inconclusive
CCc1nc2sc3c(c2c(=O)o1)CCCC3	FLuc counter inconclusive, ELG1 DNA repair inconclusive, ELG1 genotoxic inconclusive
O=c1c2c3c(sc2nc2sc(C4CC4)nn12)CCCC3	FLuc counter 3µM, Rab9 promoter act 4µM, NPC1 prom act 2.5µM, ELG1 DNA repair inconclusive, ELG1 genotoxic 5.8µM, SMN2 splice up 7.9µM
CC(=O)c1c(Nc2ccc3c(c2)OCCO3)oc(C)cc1=O	FLuc counter 27µM, ELG1 DNA repair inconclusive, ELG1 genotoxic inconclusive
CC(C)(N=NC(C)(C)C1=NCCN1)C1=NCCN1	none (no result: FLuc counter, Rab9 promoter act, NPC1 prom act, ELG1 DNA repair, ELG1 genotoxic)
COc1ccc(NC(=O)N/C=C/c2ccco2)cc1	FLuc counter inconclusive
Cc1cccc(Nc2nnc(SCC(=O)Nc3cccnc3Cl)s2)c1	FLuc counter 6.01µM
COc1ccc(Cl)cc1N1C(=O)CC(N2CCN(S(=O)(=O)c3ccccc3F)CC2)C1=O (stereo not drawn)	none (no result: FLuc counter, Rab9 promoter act, NPC1 prom act, SMN2 splice up)
Clc1ccc(OCc2nnc(SCc3nc4ccccc4[nH]3)n2Cc2ccco2)cc1	ELG1 DNA repair 16µM
COC(=O)COc1ccc(C)cc1-n1nc2ccccc2n1	none (no result: SMN2 splice up)
CCCn1c(SCc2nc3ccccc3s2)n[nH]c1=O	FLuc counter 5.4µM, Rab9 promoter act 3.5µM, ELG1 DNA repair inconclusive, ELG1 genotoxic 18µM, SMN2 splice up inconclusive
CCc1nn2c(=O)cc(COC(=O)c3ccccc3NC(=O)c3ccc(C(C)(C)C)cc3)nc2s1	FLuc counter 5.36µM (no result: Rab9 promoter act, NPC1 prom act, ELG1 DNA repair, ELG1 genotoxic, SMN2 splice up)
Cc1ccccc1-c1noc(-c2ccccc2C(=O)O)n1	FLuc counter 19µM, ELG1 DNA repair inconclusive (no result: SMN2 splice up)
CCN(CC)C(=O)c1sc(NC(=O)c2ccc3c(c2)OCO3)c(C(N)=O)c1C	FLuc counter 19µM, Rab9 promoter act inconclusive, NPC1 prom act inconclusive, ELG1 DNA repair inconclusive (no result: SMN2 splice up)
CSc1nsc(/C=C/Nc2ccc(C)c(C)c2)c1C#N	FLuc counter inconclusive
COc1cccc(NC(=O)COC(=O)c2cc(S(=O)(=O)N3CCOCC3)ccc2C)c1	ELG1 DNA repair 16µM
Cn1c(-c2c(N)n(CCc3ccccc3)c3nc4ccccc4nc23)nc2ccccc21	ELG1 DNA repair 9.2µM
Cc1[nH]n(-c2ccccc2)c(=O)c1C(c1cc(Cl)ccc1O)c1c(C)[nH]n(-c2ccccc2)c1=O	FLuc counter 19µM (no result: Rab9 promoter act, NPC1 prom act, ELG1 DNA repair, ELG1 genotoxic)
COc1ccc(-n2c(=O)c3ccc(C(=O)NCc4ccc(C)cc4)cc3n(CC(=O)Nc3cccc(F)c3)c2=O)cc1	none (no result: Rab9 promoter act, NPC1 prom act, ELG1 DNA repair, ELG1 genotoxic)
COc1ccc(Nc2nc3ccccc3n3c(N)nnc23)cc1	FLuc counter 9.5µM (no result: Rab9 promoter act, NPC1 prom act, ELG1 DNA repair, ELG1 genotoxic)
C/C(=N\N=c1/sc2ccccc2n1C)c1ccc(N2CCOCC2)cc1	FLuc counter 2.39µM, ELG1 DNA repair inconclusive
COc1cccc(C2=NNC(=NCc3ccccc3)SC2)c1	FLuc counter 21µM, Rab9 promoter act inconclusive, SMN2 splice up inconclusive
COCCNC(=O)C(=O)Nc1c2c(nn1-c1ccccc1)CS(=O)(=O)C2	none (no result: Rab9 promoter act, NPC1 prom act, ELG1 DNA repair, ELG1 genotoxic, SMN2 splice up)
CC1(C)CC(=O)C2=C(C1)O[C@@]1(CCCCN3C(=O)c4ccccc4C3=O)Cc3ccccc3C2O1	none (no result: ELG1 DNA repair, ELG1 genotoxic, SMN2 splice up)
CCN(CC)S(=O)(=O)c1ccc(N2CCOCC2)c(NC(=O)Cc2cccc3ccccc23)c1	ELG1 DNA repair 7.3µM
Cc1ccc(-c2nn(-c3ccccc3)cc2C2CC(c3cccs3)=NN2C(=O)CCC(=O)O)cc1 (stereo not drawn)	ELG1 DNA repair inconclusive
CCOC(=O)c1cnc2ccc(OCC)cc2c1N1CCN(c2ccccc2OC)CC1	ELG1 DNA repair 14.6µM
CCN(c1ccc(C)cc1)S(=O)(=O)c1nnc(NC(=O)c2ccco2)s1	none (no result: SMN2 splice up)
